According to PubChem BioAssay (NCATS):
Inconclusive results are not listed. Calls of active or inactive are those of the source. Unless noted, calls come from the whole dose curve.

Tests used:
[1] = molecular target: Peroxisome proliferator-activated receptor delta (Homo sapiens) (UniProt Q03181); assay: qHTS assay for small molecule agonists of peroxisome proliferator-activated receptor delta signaling (AID 588534);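 note: 0% = DMSO basal wells and 100% = positive control agonist at 10 µM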
How it was run: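 Agonist-mode qHTS; reporter cells, 5 hrs 37 C pre-incubation; compound titration, 18 hrs 37 C; CCF4 dye, 2 hrs RT; fluorescence read. EC50/efficacy via Hill fit.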

[2] = qHTS assay for small molecule antagonists of peroxisome proliferator-activated receptor delta signaling (AID 588535); conditions: HEK293T PPARd-UAS-bla, beta-lactamase FRET ratio, 18 h; 460 nm channel;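 note: cells co-treated with a PPAR-delta agonist as stimulator during compound exposure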
How it was run: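 Fluorescence from CCF4-loaded GeneBLAzer PPAR-delta-UAS-bla HEK293T cells (2 hrs RT loading) quantified reporter inhibition after an 18 hr, 37 C compound exposure across a titration.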

[3] = qHTS assay for small molecule agonists of retinoid X receptor alpha signaling (AID 588544); conditions: HEK293T RXRa-UAS-bla, beta-lactamase reporter, 18 h; 530 nm emission;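 for activation: 0% = DMSO basal wells and 100% = reference agonist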
[4] = molecular target: Retinoic acid receptor RXR-alpha (Homo sapiens) (UniProt P19793); assay: as above
Chain of Retinoic acid receptor RXR-alpha (Homo sapiens) (P19793 whole entry, looked up): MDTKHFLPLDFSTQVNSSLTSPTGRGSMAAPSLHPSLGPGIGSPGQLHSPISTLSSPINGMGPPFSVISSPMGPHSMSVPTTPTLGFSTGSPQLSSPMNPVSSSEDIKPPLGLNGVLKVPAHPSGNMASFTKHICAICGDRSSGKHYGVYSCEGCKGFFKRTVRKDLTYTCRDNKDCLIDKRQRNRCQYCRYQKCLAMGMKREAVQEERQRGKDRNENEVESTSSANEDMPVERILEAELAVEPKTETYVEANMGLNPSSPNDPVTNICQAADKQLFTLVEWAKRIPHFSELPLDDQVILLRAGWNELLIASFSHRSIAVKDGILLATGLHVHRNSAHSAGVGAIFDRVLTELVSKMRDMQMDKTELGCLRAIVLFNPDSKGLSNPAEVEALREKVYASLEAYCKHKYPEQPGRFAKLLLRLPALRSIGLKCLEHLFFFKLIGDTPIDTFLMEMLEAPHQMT

[5] = molecular target: Thyroid hormone receptor beta (Homo sapiens) (UniProt P10828); assay: qHTS assay for small molecule agonists of thyroid hormone receptor beta signaling (AID 588545)
Chain of Thyroid hormone receptor beta (Homo sapiens) (P10828 whole entry, looked up): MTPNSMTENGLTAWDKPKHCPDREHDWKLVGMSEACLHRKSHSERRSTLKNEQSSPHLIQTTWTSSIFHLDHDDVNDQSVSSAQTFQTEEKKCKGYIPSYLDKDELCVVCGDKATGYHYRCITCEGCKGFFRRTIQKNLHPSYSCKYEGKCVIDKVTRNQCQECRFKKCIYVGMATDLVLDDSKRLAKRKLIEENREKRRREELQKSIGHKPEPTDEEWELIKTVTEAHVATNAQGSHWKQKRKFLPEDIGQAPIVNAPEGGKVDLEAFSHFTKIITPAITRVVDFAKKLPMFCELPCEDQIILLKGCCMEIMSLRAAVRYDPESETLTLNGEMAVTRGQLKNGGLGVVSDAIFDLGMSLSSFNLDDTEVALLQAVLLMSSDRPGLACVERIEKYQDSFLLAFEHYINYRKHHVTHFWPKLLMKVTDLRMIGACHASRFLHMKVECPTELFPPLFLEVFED
How it was run: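 HEK 293 TR-UAS-bla; agonist mode; 18 hrs, 37 C; CCF4, ex 405/em 460 and 530 nm; norm. T3 10 nM = 100%, DMSO = 0%; Hill fit → EC50, efficacy.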

[6] = qHTS assay for small molecule activators of the p53 signaling pathway (AID 651743; active = well fitted activation curve with a large enough effect in the signal ratio, not every such curve was filed as active; the % refers to the signal ratio; note: potency is the fitted concentration of half-maximal effect; for activation: series mostly up to about 92 µM; % of control where 0% means no effect); conditions: HCT-116 p53RE-bla, beta-lactamase FRET ratio, 16 h; activation: stronger effect = higher value
How it was run: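 Following 16 hours of compound exposure at 37 C, HCT-116 cells bearing the p53RE-bla reporter were loaded with LiveBLAzer B/G FRET substrate for 2 hours at room temperature and fluorescence intensity was recorded.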

[7] = qHTS assay for environmental chemicals that activate the Aryl hydrocarbon Receptor (AhR) signaling pathway (AID 651777; active = well fitted curve in the direction sought with a large enough effect; an effect the other way counts as inactive or inconclusive; note: % of control where 0% means no effect; nearly all actives have a fitted effect of over 15% in size); conditions: 1A2-DRE human hepatoma cells, luciferase, 24 h; activation: stronger effect = higher value
How it was run: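 Luminescence (One-Glo, 30 min, room temperature) reports AhR-driven luciferase in stably transfected human hepatoma cells bearing DRE and CYP1A2 promoter. Cells (1,200/well) were treated with compound for 24 hr at 37 C in qHTS format.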

[8] = molecular target: Peroxisome proliferator-activated receptor alpha (Homo sapiens) (UniProt Q07869); assay: qHTS assay for small molecule agonists of the peroxisome proliferator-activated receptor alpha (PPARalpha) signaling pathway (AID 651778; active = well fitted curve in the direction sought with a large enough effect; an effect the other way counts as inactive or inconclusive; note: potency is the fitted concentration of half-maximal effect; for max response: % of control where 0% means no effect); conditions: PathHunter PPARalpha complementation, chemiluminescence, 6 h; max response: stronger effect = higher value
Chain of Peroxisome proliferator-activated receptor alpha (Homo sapiens) (Q07869 whole entry, looked up, the tested form may be a part): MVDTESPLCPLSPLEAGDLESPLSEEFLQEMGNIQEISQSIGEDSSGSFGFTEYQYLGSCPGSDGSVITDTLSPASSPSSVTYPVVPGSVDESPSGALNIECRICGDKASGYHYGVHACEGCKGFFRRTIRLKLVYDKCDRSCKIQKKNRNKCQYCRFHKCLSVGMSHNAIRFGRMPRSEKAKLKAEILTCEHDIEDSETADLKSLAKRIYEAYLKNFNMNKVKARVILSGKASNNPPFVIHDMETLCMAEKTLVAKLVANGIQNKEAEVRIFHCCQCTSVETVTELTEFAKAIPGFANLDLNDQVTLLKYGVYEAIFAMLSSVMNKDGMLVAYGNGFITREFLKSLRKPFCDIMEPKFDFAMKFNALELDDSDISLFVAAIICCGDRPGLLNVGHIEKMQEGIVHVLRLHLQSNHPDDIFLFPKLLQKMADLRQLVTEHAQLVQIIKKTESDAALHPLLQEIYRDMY
How it was run: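 Enzyme-fragment complementation assay in which ligand-bound PPARalpha translocates and forms an active enzyme that generates chemiluminescence. Cells were plated overnight, exposed to compound for 6 hr at 37 C, and then given detection reagent for 60 min at room temperature.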

[9] = qHTS assay for small molecule agonists of the antioxidant response element (ARE) signaling pathway measured by Nrf2-dependant transcriptional activity (AID 720636; active = well fitted curve in the direction sought with a large enough effect in the repeat runs; an effect the other way counts as inactive or inconclusive; note: % of control where 0% means no effect)
How it was run: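 Nrf2-dependent transcription read as ONE-Glo luciferase signal from ARE-luc HepG2 reporter cells after 16 hr compound treatment at 37 C, 5% CO2, in assay medium with 1% dialyzed FBS.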

[10] = qHTS assay for small molecule agonists of the antioxidant response element (ARE) signaling pathway measured by Nrf2-dependant transcriptional activity - cell viability counter screen (AID 720653; active = well fitted curve in the direction sought with a large enough effect in the repeat runs; an effect the other way counts as inactive or inconclusive; note: % is set by controls: 0 for no effect and ±100 for the full control effect); conditions: ARE-bla HepG2 viability, CellTiter-Glo ATP luminescence, 16 h; max response: stronger effect = lower value
How it was run: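 ARE-bla HepG2 cells treated with compounds for 16 h at 37C; this counter screen measures viability as intracellular ATP by CellTiter-Glo luminescence after 30 min at room temperature.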

[11] = qHTS assay for cell viability of HEK293 cells (AID 743288; active = well fitted curve in the direction sought with a large enough effect; an effect the other way counts as inactive or inconclusive; note: % is set by controls: 0 for no effect and ±100 for the full control effect; nearly all actives have a fitted effect of over 50% in size); conditions: ATP luminescence (CellTiter-Glo), 18 h; max response: stronger effect = lower value
How it was run: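 ATP luminescence (CellTiter-Glo) reports metabolically competent cell number after parental HEK293 cells, 2,000/well, were treated with DMSO-dissolved compounds for 18 h at 37 C; reagent incubation 30 min, room temperature.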

[12] = qHTS assay for cell viability of the p53RE-bla HCT-116 cell line (AID 743292; active = well fitted curve in the direction sought with a large enough effect; an effect the other way counts as inactive or inconclusive; note: % is set by controls: 0 for no effect and ±100 for the full control effect; nearly all actives have a fitted effect of over 55% in size)
How it was run: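 ATP-based luminescent viability (CellTiter-Glo, 30 min RT) after 16 h compound treatment at 37 C of p53RE-bla HCT-116 cells, seeded at 4,000 cells/well and rested 5 h before dosing.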

[13] = molecular target: Glucocorticoid receptor (Homo sapiens) (UniProt P04150); assay: qHTS assay for small molecule antagonists of glucocorticoid receptor signaling (AID 588533; active = well fitted inhibition curve with a large enough effect in the signal ratio, with a control signal flat, not every such curve was filed as active; the % refers to the signal ratio; note: % is set by controls: 0 for no effect and ±100 for the full control effect)
Chain of Glucocorticoid receptor (Homo sapiens) (P04150 whole entry, looked up): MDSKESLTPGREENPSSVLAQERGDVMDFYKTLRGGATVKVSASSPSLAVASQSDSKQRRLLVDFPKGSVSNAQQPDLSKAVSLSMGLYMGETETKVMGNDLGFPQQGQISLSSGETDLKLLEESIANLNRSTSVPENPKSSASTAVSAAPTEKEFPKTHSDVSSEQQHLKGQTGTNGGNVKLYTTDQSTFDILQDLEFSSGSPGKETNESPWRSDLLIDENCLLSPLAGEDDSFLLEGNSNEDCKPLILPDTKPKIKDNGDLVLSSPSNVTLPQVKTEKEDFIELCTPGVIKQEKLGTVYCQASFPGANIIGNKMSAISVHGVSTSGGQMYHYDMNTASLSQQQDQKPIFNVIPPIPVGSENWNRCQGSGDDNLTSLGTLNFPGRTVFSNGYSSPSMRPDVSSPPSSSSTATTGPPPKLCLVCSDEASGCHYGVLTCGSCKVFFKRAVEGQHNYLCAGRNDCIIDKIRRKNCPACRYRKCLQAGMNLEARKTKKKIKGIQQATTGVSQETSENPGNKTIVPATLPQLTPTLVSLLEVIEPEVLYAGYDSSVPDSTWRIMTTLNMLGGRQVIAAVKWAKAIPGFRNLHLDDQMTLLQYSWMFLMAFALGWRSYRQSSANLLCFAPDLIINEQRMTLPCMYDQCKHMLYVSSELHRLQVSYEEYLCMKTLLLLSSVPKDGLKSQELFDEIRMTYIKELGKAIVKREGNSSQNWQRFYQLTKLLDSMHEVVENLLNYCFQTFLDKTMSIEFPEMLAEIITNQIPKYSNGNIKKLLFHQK
How it was run: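 Antagonist-mode qHTS: compound titrations added to GRE-bla HeLa cells, then dexamethasone 2 nM final; 18 h, 37 C. CCF4 FRET fluorescence normalized to dexamethasone and DMSO; IC50 from Hill fit.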

[14] = qHTS assay for small molecule antagonists of retinoid X receptor alpha signaling (AID 588546; active = well fitted inhibition curve with a large enough effect in the signal ratio, with a control signal flat, not every such curve was filed as active; the % refers to the signal ratio;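 note: cells stimulated with 9-cis-retinoic acid as agonist; % is set by controls: 0 for no effect and ±100 for the full control effect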); conditions: HEK293T RXRa-UAS-bla, beta-lactamase ratio, antagonist mode; measured here: W530 green channel, cytotoxicity proxy
How it was run: (§1)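 Beta-lactamase reporter inhibition, read as CCF4 fluorescence ratio (ex 405, em 460/530 nm) after 2 h at RT. HEK293T UAS-bla cells, 2500/well, were stimulated with 9-cis-RA at 500 or 100 nM final alongside test compound for 18 h at 37 C.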

[15] = molecular target: Retinoic acid receptor RXR-alpha (Homo sapiens) (UniProt P19793); assay: as above; conditions: HEK293T RXRa-UAS-bla, beta-lactamase ratio, antagonist mode
How it was run: as §1

[16] = molecular target: Bile acid receptor (Homo sapiens) (UniProt Q96RI1); assay: qHTS assay for small molecule agonists of farnesoid X receptor signaling (AID 588527); conditions: HEK293T FXR-UAS-bla, beta-lactamase ratio, 16 h; activation: stronger effect = higher value;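 note: series mostly up to about 77 µM; 0% = vehicle basal and 100% = reference agonist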
Chain of Bile acid receptor (Homo sapiens) (Q96RI1 whole entry, looked up): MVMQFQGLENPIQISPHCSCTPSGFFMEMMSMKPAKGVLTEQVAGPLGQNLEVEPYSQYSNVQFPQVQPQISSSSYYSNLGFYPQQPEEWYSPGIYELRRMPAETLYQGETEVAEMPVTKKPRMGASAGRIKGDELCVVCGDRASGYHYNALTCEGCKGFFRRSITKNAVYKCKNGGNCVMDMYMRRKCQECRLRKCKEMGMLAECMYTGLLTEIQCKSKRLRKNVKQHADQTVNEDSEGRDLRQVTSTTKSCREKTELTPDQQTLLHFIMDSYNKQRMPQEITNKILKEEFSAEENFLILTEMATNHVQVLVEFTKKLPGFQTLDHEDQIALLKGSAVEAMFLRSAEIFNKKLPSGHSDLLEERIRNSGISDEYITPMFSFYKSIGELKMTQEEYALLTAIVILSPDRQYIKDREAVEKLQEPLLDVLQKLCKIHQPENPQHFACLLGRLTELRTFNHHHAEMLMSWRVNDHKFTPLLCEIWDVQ
How it was run: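 FXR-UAS-bla HEK293T, 10% dialyzed FBS; cpds up to 92 uM titration, 16 h 37 C; CCF4 dye 2 h RT; fluorescence. Normalized to chenodeoxycholic acid 100 uM (100%) and DMSO (0%); Hill fit gives EC50, efficacy.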

[17] = molecular target: Thyroid hormone receptor beta (Homo sapiens) (UniProt P10828); assay: qHTS assay for small molecule antagonists of thyroid hormone receptor beta signaling (AID 588547; active = well fitted inhibition curve with a large enough effect in the signal ratio, with a control signal flat, not every such curve was filed as active; the % refers to the signal ratio;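 note: cells stimulated with 0.4 nM T3 agonist during compound exposure; series mostly up to about 77 µM; % is set by controls: 0 for no effect and ±100 for the full control effect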); conditions: TR-UAS-bla HEK293, beta-lactamase ratio, antagonist mode, 18 h
How it was run: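 TR-UAS-bla GripTite HEK293 cells in 2% charcoal/dextran FBS medium; compounds 0.59 nM to 92 uM with T3 at 0.4nM final, 18 h at 37 C. Beta-lactamase read by CCF4 fluorescence (460/530 nm); Hill fits gave IC50 and efficacy.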

[18] = molecular target: Nuclear receptor subfamily 1 group I member 2 (Rattus norvegicus) (UniProt Q9R1A7); assay: qHTS assay for small molecule activators of the rat pregnane X receptor (rPXR) signaling pathway (AID 651751; call rule not given here; note: 0% is about no effect); conditions: rPXR reporter cells, luciferase (One-Glo), 24 h
Chain of Nuclear receptor subfamily 1 group I member 2 (Rattus norvegicus) (Q9R1A7 whole entry, looked up): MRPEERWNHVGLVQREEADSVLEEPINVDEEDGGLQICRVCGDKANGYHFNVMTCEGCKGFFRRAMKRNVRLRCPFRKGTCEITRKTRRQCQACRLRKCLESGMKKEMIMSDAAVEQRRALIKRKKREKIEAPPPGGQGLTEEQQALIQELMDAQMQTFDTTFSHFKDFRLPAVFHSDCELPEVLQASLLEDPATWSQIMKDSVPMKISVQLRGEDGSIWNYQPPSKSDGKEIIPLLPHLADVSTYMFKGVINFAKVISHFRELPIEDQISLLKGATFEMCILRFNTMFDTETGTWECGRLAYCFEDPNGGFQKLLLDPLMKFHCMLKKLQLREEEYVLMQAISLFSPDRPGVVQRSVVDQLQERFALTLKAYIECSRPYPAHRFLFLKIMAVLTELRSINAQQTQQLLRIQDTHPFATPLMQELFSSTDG

[19] = molecular target: Vitamin D3 receptor (Homo sapiens) (UniProt P11473); assay: qHTS assay for small molecule antagonists of vitamin D receptor signaling (AID 588541)
Chain of Vitamin D3 receptor (Homo sapiens) (P11473 whole entry, looked up): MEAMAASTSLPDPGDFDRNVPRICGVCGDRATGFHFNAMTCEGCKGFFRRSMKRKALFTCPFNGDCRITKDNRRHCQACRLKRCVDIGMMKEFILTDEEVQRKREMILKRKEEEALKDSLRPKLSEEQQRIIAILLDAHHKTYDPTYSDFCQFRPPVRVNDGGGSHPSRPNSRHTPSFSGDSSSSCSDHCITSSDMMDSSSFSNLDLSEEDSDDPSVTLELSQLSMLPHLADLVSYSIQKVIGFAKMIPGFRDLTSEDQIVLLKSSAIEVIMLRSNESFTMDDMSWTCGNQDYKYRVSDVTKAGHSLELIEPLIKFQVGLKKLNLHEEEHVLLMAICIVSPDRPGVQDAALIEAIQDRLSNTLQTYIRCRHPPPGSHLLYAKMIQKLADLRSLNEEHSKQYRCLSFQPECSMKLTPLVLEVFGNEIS
How it was run: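 VDR-UAS-bla HEK293T cells in 2% charcoal-stripped FBS were stimulated with 1-alpha,25-dihydroxyvitamin D3 (3 nM final) plus compound for 16 h at 37 C. The beta-lactamase CCF4 readout was normalized to 50 nM agonist and DMSO, and Hill fits gave IC50.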

[20] = molecular target: Vitamin D3 receptor (Homo sapiens) (UniProt P11473); assay: qHTS assay for small molecule agonists of vitamin D receptor signaling (AID 588543);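 note: 0% = DMSO basal and 100% = reference agonist control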
How it was run: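 β-lactamase reporter, VDR-UAS-bla HEK293T, agonist mode. Cells plated 5 h at 37 °C, compound titration 16 h at 37 °C, CCF4 dye 2 h RT, ratio 460/530 nm. Hill fit → EC50, efficacy vs 50 nM 1α,25-(OH)2D3.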

Chain of Peroxisome proliferator-activated receptor delta (Homo sapiens) (Q03181 whole entry, looked up): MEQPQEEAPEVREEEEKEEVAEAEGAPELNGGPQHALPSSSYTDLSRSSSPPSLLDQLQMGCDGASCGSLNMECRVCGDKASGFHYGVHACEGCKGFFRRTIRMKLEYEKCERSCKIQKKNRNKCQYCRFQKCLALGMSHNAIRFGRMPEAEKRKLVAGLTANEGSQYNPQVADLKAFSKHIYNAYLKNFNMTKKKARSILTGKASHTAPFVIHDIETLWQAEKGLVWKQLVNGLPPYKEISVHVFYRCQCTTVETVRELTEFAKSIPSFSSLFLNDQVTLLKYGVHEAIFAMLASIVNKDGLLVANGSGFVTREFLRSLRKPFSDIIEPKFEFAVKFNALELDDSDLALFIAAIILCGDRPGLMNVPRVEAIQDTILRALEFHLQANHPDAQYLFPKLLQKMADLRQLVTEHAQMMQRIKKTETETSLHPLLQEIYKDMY

CC1(C)[C@H](C(=O)O[C@H](C#N)c2cccc(Oc3ccccc3)c2)[C@@H]1C=C(Br)Br
-14.7%: max response [3]
6.87%: max response [2]
inactive: outcome [1] | Potency [4] | Potency [5] | activation [6] 3.18% | activation [7] -1.98% | max response [8] -0.333% | Potency [9] | max response [10] -10.6% | max response [11] -19% | Potency [12]

N#CC(CCc1ccc(Cl)cc1)(Cn1cncn1)c1ccccc1 (configuration not stated)
6.94%: max response [14]
inactive: Potency [13] | Potency [5] | max response [15] -64.1% | activation [6] 0.949% | activation [7] 3.22% | max response [8] -0.149% | Potency [9] | max response [10] -21.6% | max response [11] -24.7% | Potency [12]

Cc1[nH]c(=O)n(C(C)(C)C)c(=O)c1Cl
-0.982%: max response [3]
inactive: activation [16] 0.517% | Potency [4] | activity change % (negative = inhibition) [17] 8.21% | activation [7] 0.775% | max response [8] -1.56% | Potency [9] | max response [10] 0.82% | max response [11] -5.92% | Potency [12] | max response [18] 0.145%

N#Cc1cc(I)c(O)c(I)c1
inactive: outcome [1] | Potency [19] | Potency [4] | Potency [5] | max response [15] -13.5% | activation [7] -1.69% | Potency [9] | max response [10] -6.44% | max response [11] -4.72% | Potency [12] | max response [18] -7.71%
active: Potency [6] 44.7 µM | Potency [8] 15.8 µM
43.3%: max response [2]
19.3%: max response [3]
0.0011%: max response [14]

Cn1c(-c2ccccc2)cc(-c2ccccc2)[n+]1C
12.1%: max response [3]
inactive: outcome [1] | Potency [19] | outcome [20] | Potency [4] | max response [15] -10.3% | activation [7] -2.45% | Potency [9] | max response [10] -21.3% | max response [11] 5.36% | max response [18] -12.3%
17.2%: max response [14]

COc1cc(OC)nc(NC(=O)NS(=O)(=O)c2cc(NC=O)ccc2C(=O)N(C)C)n1
inactive: activation [16] -1.24% | Potency [13] | outcome [1] | Potency [19] | outcome [20] | Potency [4] | Potency [5] | max response [15] 14.5% | activity change % (negative = inhibition) [17] -8.65% | activation [6] -3.45% | activation [7] -3.78% | max response [8] -4.09% | Potency [9] | max response [10] 11% | max response [11] -24.7% | max response [18] -9.56%
-3.56%: max response [3]
-2.91%: max response [14]
-27.4%: max response [2]

CCC(C)(C)c1cc(-n2nc3ccccc3n2)c(O)c(C(C)(C)CC)c1
inactive: Potency [13] | outcome [1] | outcome [20] | Potency [4] | max response [15] 11.8% | activity change % (negative = inhibition) [17] 12% | activation [7] 0.0202% | max response [10] -12.9% | max response [11] -9.99% | Potency [12] | max response [18] -0.463%
-9.56%: max response [2]
-3.41%: max response [3]
-14%: max response [14]

COC(=O)c1c(C(F)F)nc(C(F)(F)F)c(C2=NCCS2)c1CC(C)C
-11.1%: max response [14]
-95%: max response [2]
inactive: outcome [1] | Potency [19] | outcome [20] | Potency [5] | max response [15] -17.3% | activity change % (negative = inhibition) [17] -8.88% | activation [6] 6.04% | activation [7] 2.1% | Potency [9] | max response [10] 1.66% | max response [11] -8.01% | Potency [12]

N#CCNC(=O)c1cnccc1C(F)(F)F
-6.46%: max response [14]
-20.3%: max response [2]
-4.19%: max response [3]
inactive: Potency [13] | outcome [1] | Potency [19] | Potency [4] | Potency [5] | max response [15] -7.71% | activity change % (negative = inhibition) [17] 15.2% | activation [6] -2.69% | activation [7] 1.26% | max response [8] -0.401% | Potency [9] | max response [10] -0.0757% | max response [11] -6.61% | Potency [12] | max response [18] 3.48%

CCNc1nc(Cl)nc(NC(C)(C)C)n1
inactive: activation [16] 0.616% | Potency [13] | Potency [19] | outcome [20] | Potency [5] | activation [7] 6.82% | max response [8] 0.909% | Potency [9] | max response [10] -4.66% | max response [11] -13.7% | Potency [12] | max response [18] 4.19%
33.2%: max response [2]

CCCCCCCCCCCC#N
-6.71%: max response [14]
inactive: activation [16] -2.48% | Potency [13] | outcome [1] | Potency [19] | outcome [20] | Potency [4] | max response [15] 4.86% | activity change % (negative = inhibition) [17] 16.2% | activation [6] 0.106% | activation [7] 1.84% | max response [8] -0.162% | Potency [9] | max response [10] -0.799% | max response [11] -1.15% | Potency [12] | max response [18] 0.164%
7.65%: max response [3]
-15.4%: max response [2]

CCCCCCCCCCCCC1=C(OC(C)=O)C(=O)c2ccccc2C1=O
active: Potency [6] 11.2 µM
inactive: activation [16] -0.713% | outcome [20] | activation [7] 1.53% | Potency [9] | max response [10] -15.3% | max response [11] -22.1% | max response [18] 0.383%

CCCCOC(=O)c1ccccc1C(=O)O
23.7%: max response [2]
inactive: activation [16] -1.61% | outcome [1] | Potency [4] | max response [15] 13.7% | activity change % (negative = inhibition) [17] 6.47% | activation [6] -2.82% | activation [7] -4.01% | max response [8] 0.528% | Potency [9] | max response [10] 18.5% | max response [11] 6.89% | max response [18] -8.39%
2.69%: max response [14]
-15.3%: max response [3]
